“And” between values parts separate entries of the source, which are not always exact repeats. Equal values may be shown once. The whole screen tested about 5,500 compounds, of which about 2,000 (36%) were called active. Another 18% or so got no clear call; they are omitted. Cut-off read from the data, not from the text of the source: active = normalized growth mostly below about 0.91 (no sharp cut-off); inconclusive = no clear call, values can overlap the other calls; inactive = mostly above about 0.92. This is one part of the list.
Test: chemical genetic growth profiling, strain panel (AID 1159580);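 note: tested at 20 µM; growth read once vehicle control cultures reached saturation at 30 °C; 1 = growth at the plate median or of vehicle wells; lower values mean less growth of the strain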
Settings: S. cerevisiae deletion strains, growth OD

Measured: normalized growth

N[C@@H](Cc1ccc(N(CCCl)CCCl)cc1)C(=O)O
inactive: locus YAL013W, strain DEP1, stronger effect = lower value 0.988 | locus YAL021C, strain ccr4, stronger effect = lower value 0.985 | locus YAL026C, strain drs2, stronger effect = lower value 0.997 | locus YAL030W, strain snc1, stronger effect = lower value 0.991 | locus YBL061C, strain skt5, stronger effect = lower value 0.987 | locus YBR009C, strain hhf1, stronger effect = lower value 0.985 | locus YBR021W, strain FUR4, stronger effect = lower value 1.05 | locus YBR023C, strain chs3, stronger effect = lower value 0.978 | locus YBR171W, strain sec66, stronger effect = lower value 0.98 | locus YBR229C, strain ROT2, stronger effect = lower value 0.947 | locus YBR231C, strain swc5, stronger effect = lower value 0.994 | locus YBR279W, strain paf1, stronger effect = lower value 0.988 | locus YCL011C, strain gbp2, stronger effect = lower value 0.971 | locus YCL016C, strain dcc1, stronger effect = lower value 0.968 | locus YCL029C, strain bik1, stronger effect = lower value 0.972 | locus YCL061C, strain MRC1, stronger effect = lower value 0.972 | locus YCL069W, strain vba3, stronger effect = lower value 0.984 | locus YCR088W, strain abp1, stronger effect = lower value 0.986 | locus YDL005C, strain med2, stronger effect = lower value 0.995 | locus YDL035C, strain GPR1, stronger effect = lower value 0.986 | locus YDL040C, strain nat1, stronger effect = lower value 0.985 | locus YDL074C, strain BRE1, stronger effect = lower value 0.977 | locus YDL101C, strain DUN1, stronger effect = lower value 0.972 | locus YDL134C, strain PPH21, stronger effect = lower value 0.987 | locus YDL192W, strain arf1, stronger effect = lower value 0.973 | locus YDR001C, strain nth1, stronger effect = lower value 0.978 | locus YDR069C, strain doa4, stronger effect = lower value 0.996 | locus YDR101C, strain arx1, stronger effect = lower value 0.983 | locus YDR137W, strain rgp1, stronger effect = lower value 0.964 | locus YDR150W, strain NUM1, stronger effect = lower value 0.974 | locus YDR159W, strain sac3, stronger effect = lower value 1.01 | locus YDR162C, strain NBP2, stronger effect = lower value 0.974 | locus YDR195W, strain ref2 0.975 | locus YDR297W, strain sur2, stronger effect = lower value 0.998 | locus YDR318W, strain mcm21, stronger effect = lower value 0.984 | locus YDR334W, strain swr1, stronger effect = lower value 0.966 | locus YDR335W, strain msn5, stronger effect = lower value 0.995 | locus YDR388W, stronger effect = lower value 0.984 | locus YDR392W, strain spt3, stronger effect = lower value 0.879 | locus YDR502C, strain sam2, stronger effect = lower value 0.971 | locus YEL003W, strain gim4, stronger effect = lower value 0.996 | locus YEL037C, strain rad23, stronger effect = lower value 0.973 | locus YEL061C, strain CIN8 (second series), stronger effect = lower value 0.978 | locus YEL061C, strain CIN8, stronger effect = lower value 0.982 | locus YER015W, strain faa2, stronger effect = lower value 0.995 | locus YER016W, strain bim1, stronger effect = lower value 1 | locus YER110C, stronger effect = lower value 0.977 | locus YER111C, strain swi4, stronger effect = lower value 0.967 | locus YER155C, strain BEM2 (second series), stronger effect = lower value 0.991 | locus YER155C, strain BEM2, stronger effect = lower value 0.979 | locus YER167W, strain BCK2, stronger effect = lower value 0.982 | locus YFR010W, strain ubp6, stronger effect = lower value 0.985 | locus YGL078C, strain dbp3, stronger effect = lower value 0.986 | locus YGL086W, strain mad1, stronger effect = lower value 0.983 | locus YGL167C, strain pmr1, stronger effect = lower value 0.987 | locus YGL173C, strain kem1, stronger effect = lower value 0.994 | locus YGL227W, strain vid30, stronger effect = lower value 0.995 | locus YGL240W, strain doc1, stronger effect = lower value 1.02 | locus YGL248W, strain PDE1, stronger effect = lower value 0.972 | locus YGL253W, strain hxk2, stronger effect = lower value 0.982 | locus YGR078C, strain PAC10, stronger effect = lower value 0.986 | locus YGR135W, strain pre9, stronger effect = lower value 0.962 | locus YGR229C, strain SMI1, stronger effect = lower value 0.974 | locus YGR252W, strain gcn5, stronger effect = lower value 1.02 | locus YHR013C, strain ard1, stronger effect = lower value 0.932 | locus YHR027C, strain rpn1, stronger effect = lower value 0.983 | locus YHR030C, strain SLT2, stronger effect = lower value 0.989 and 1.02 | locus YHR079C, strain IRE1 (second series), stronger effect = lower value 0.982 | locus YHR079C, strain IRE1, stronger effect = lower value 1.03 | locus YHR094C, strain hxt1, stronger effect = lower value 0.971 | locus YHR129C, strain ARP1, stronger effect = lower value 0.998 | locus YHR142W, strain chs7, stronger effect = lower value 0.941 | locus YHR200W, strain rpn10, stronger effect = lower value 0.97 | locus YIL066C, strain RNR3, stronger effect = lower value 0.983 | locus YIL073C, strain SPO22, stronger effect = lower value 0.963 | locus YIL125W, strain kgd1, stronger effect = lower value 0.979 | locus YIR030C, strain dcg1, stronger effect = lower value 0.981 | locus YJL092W, strain hpr5, stronger effect = lower value 0.979 | locus YJL095W, strain BCK1 (second series), stronger effect = lower value 0.984 | locus YJL095W, strain BCK1, stronger effect = lower value 1 and 1.02 | locus YJL115W, strain asf1, stronger effect = lower value 0.981 | locus YJL129C, strain trk1, stronger effect = lower value 0.969 | locus YJL134W, strain LCB3, stronger effect = lower value 0.981 | locus YJL154C, strain vps35, stronger effect = lower value 0.978 | locus YJL164C, strain tpk1, stronger effect = lower value 0.949 | locus YJL166W, strain qcr8, stronger effect = lower value 0.952 | locus YJL168C, strain set2, stronger effect = lower value 0.981 | locus YJL187C, strain SWE1 (second series), stronger effect = lower value 0.98 | locus YJL187C, strain SWE1, stronger effect = lower value 0.984 | locus YJR043C, strain POL32, stronger effect = lower value 0.989 | locus YJR066W, strain TOR1, stronger effect = lower value 0.959

Source: PubChem BioAssay AID1159580 (chemical genetic matrix, 2015)
